Test results from the supplement of paper PMC12494721.
Structures can show the parent of a compound that is named as a salt. Unmarked numbers belong to inactive results.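 Rule for the calls: for the amine columns active = adjusted P below 0.05 in both replicates with a change the same way and a mean fold change under 0.8 or over 1.25; inactive = the rest.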

Test system: Clostridium sporogenes DSM 1664
Experiment: fold change of Tryptamine concentration vs plate DMSO controls (fold change (ratio)); higher = more amine produced, active = hit call of the paper (significant change in both replicates, either direction)
Conditions: incubation time: 27 h, anaerobic, 37 °C
Method in brief: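 Anaerobic mGAM cultures of four gut bacterial strains were grown at 37 °C for 27 h in 80 µL wells, starting at OD 0.1 before 1:1 dilution. Compounds were at 20 µM final (sweeteners 50 µM). Whole cultures were extracted with cold acetonitrile/methanol containing 0.1% formic acid and centrifuged. Amines were quantified by LC–triple-quadrupole MS (dynamic MRM) against external calibration curves and drift-corrected within batch. Each value is the fold change versus plate DMSO controls, averaged over 2 biological replicates.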

Row | Structure (SMILES) | fold change of Tryptamine concentration
1 | CCOc1ccc(NC(C)=O)cc1 [Phenacetin] (20 µM) | 0.966
2 | CC(C)C(=O)Nc1ccc([N+](=O)[O-])c(C(F)(F)F)c1 [Flutamide] (20 µM) | 0.961
3 | Cc1ccc2c([nH]c(=O)c3c(=O)cc(C(=O)OCCC(C)C)oc32)c1C [Repirinast] (20 µM) | 1.08
4 | CCCCc1oc2ccccc2c1C(=O)c1cc(I)c(OCCN(CC)CC)c(I)c1 [Amiodarone hydrochloride] (20 µM) | 1.1
5 | NCc1ccc(S(N)(=O)=O)cc1 [Mafenide hydrochloride] (20 µM) | 0.888
6 | CC[C@@H](CO)NCCN[C@@H](CC)CO [Ethambutol dihydrochloride] (20 µM) | 0.996
7 | Nc1c2ccccc2nc2ccccc12 [Aminacrine] (20 µM) | 0.923
8 | CC(C(=O)O)c1cccc(C(=O)c2ccccc2)c1 (configuration not stated) [Ketoprofen] (20 µM) | 0.984
9 | CCOC(=O)[C@H](CCc1ccccc1)N[C@H]1CS[C@H](c2cccs2)CN(CC(=O)O)C1=O [Temocapril hydrochloride] (20 µM) | 0.989
10 | CC(COc1ccccc1)N(CCCl)Cc1ccccc1 (configuration not stated) [Phenoxybenzamine hydrochloride] (20 µM) | 1
11 | CC1(C)OC(=O)NC1=O [Dimethadione] (20 µM) | 1.03
12 | c1cnc(N2CCN(Cc3ccc4c(c3)OCO4)CC2)nc1 [Piribedil] (20 µM) | 1.18
13 | O=c1[nH]c(=O)n(C2CCCO2)cc1F (configuration not stated) [Tegafur] (20 µM) | 1.01
14 | Nc1ccc(S(=O)(=O)Nc2ncccn2)cc1 [Sulfadiazine] (20 µM) | 0.955
15 | Cc1onc(-c2c(Cl)cccc2Cl)c1C(=O)N[C@@H]1C(=O)N2[C@@H]1SC(C)(C)[C@@H]2C(=O)O [Dicloxacillin sodium salt hydrate] (20 µM) | 0.0119 (active)
16 | CN(C)CCC=C1c2ccccc2C=Cc2ccccc21 [Cyclobenzaprine hydrochloride] (20 µM) | 1.19
17 | C#C[C@]1(O)CC[C@H]2[C@@H]3CCc4cc(O)ccc4[C@H]3CC[C@@]21C [Ethinylestradiol] (20 µM) | 1.01
18 | CN1CC(O)c2cc(N=NC(N)=O)c(O)cc21 (configuration not stated) [Carbazochrome] (20 µM) | 1.1
19 | C[C@@H](O[C@H]1OCCN(Cc2n[nH]c(=O)[nH]2)[C@H]1c1ccc(F)cc1)c1cc(C(F)(F)F)cc(C(F)(F)F)c1 [Aprepitant] (20 µM) | 0.945
20 | CCOC(=O)c1c(N)sc2c1CCN(Cc1ccccc1)C2 [Tinoridine hydrochloride] (20 µM) | 0.982
21 | C/C(=C1\CCOC(=O)S1)N(C=O)Cc1cnc(C)nc1N [Cycotiamine] (20 µM) | 1.02
22 | CCN1CCN(C(=O)N[C@@H](C(=O)N[C@@H]2C(=O)N3[C@@H]2SC(C)(C)[C@@H]3C(=O)O)c2ccccc2)C(=O)C1=O [Piperacillin sodium salt] (20 µM) | 0.0439 (active)
23 | CN1CCN2c3ccccc3Cc3ccccc3C2C1 (configuration not stated) [Mianserine hydrochloride] (20 µM) | 0.952
24 | O=C(Oc1cccc2cccnc12)c1ccccc1 [Benzoxiquine] (20 µM) | 1.03
25 | Cc1cc(=O)n(-c2ccccc2)n1C [Antipyrine] (20 µM) | 1.03
26 | O=C1c2cccc(O)c2C(=O)c2c(O)cccc21 [Danthron] (20 µM) | 1.02
27 | Cc1c(Nc2ncccc2C(=O)O)cccc1C(F)(F)F [Flunixin meglumine] (20 µM) | 1.03
